According to PubChem BioAssay AID504332 (National Center for Advancing Translational Sciences (NCATS), 2011):
The whole screen tested about 350,000 compounds, of which about 31,000 (8.9%) were called active. Inconclusive results (about 15%) are left out. The call rests on the fitted dose curve; in most records, active means well fitted inhibition curve with a large enough effect; inconclusive means small, poorly fitted or top-dose-only effect; inactive means no such curve, though single readings can be large or run the other way. The sample as a whole holds a higher share of actives than the screen did.

Target: Histone-lysine N-methyltransferase EHMT2 (Homo sapiens) (UniProt Q96KQ7)
Sequence (Q96KQ7 913-1193 limits assumed): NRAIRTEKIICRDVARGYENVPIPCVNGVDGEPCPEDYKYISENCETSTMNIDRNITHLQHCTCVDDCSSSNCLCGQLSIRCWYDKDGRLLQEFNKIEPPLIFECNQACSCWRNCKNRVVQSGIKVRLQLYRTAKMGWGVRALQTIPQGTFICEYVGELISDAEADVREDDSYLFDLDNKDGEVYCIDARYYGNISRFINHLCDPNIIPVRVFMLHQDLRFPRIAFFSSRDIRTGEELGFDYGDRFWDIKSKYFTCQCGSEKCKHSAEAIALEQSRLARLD
Experiment: qHTS Assay for Inhibitors of Histone Lysine Methyltransferase G9a; further: nearly all actives have a fitted effect of over 75% in size
Conditions: G9a H3K9 monomethylation, AlphaScreen, 2 h; series mostly up to 59 µM; activity, negative = inhibition: at the top concentration
Excerpt: Methylated lysines, on the N-terminal tails of histone proteins serve as epigenetic markers to recruit factors that can then modify local chromatin structure to lead to functional consequences. G9a and other members of the SUV39 family of the SET domain-containing superfamily of histone lysine methyltransferases (HMT) have been identified to specifically methylate Lys9 of histone H3 (H3K9). G9a catalyzes the mono- and di-methylation of H3K9 in mammalian euchromatic regions, where the resulting H3K9me2 is indicative of transcriptional repression. […] The inhibition of G9a will result in transcriptional activation and work synergistically with DNA methyltransferase and histone deacetylase inhibitors, to kill cancer cells. This qHTS assay for identification of G9a inhibitors is a chemiluminescence based AlphaScreen (PerkinElmer). Methylation of biotinylated-histone peptide is measured through specific antibody-based detection, in conjunction with streptavidin-coated donor and anti-IgG antibody-coated acceptor beads. The method is particularly well suited for detection of inhibitors acting by the desired histone peptide competitive mechanism and is applicable to testing other HMTs. Although AlphaScreen has significant advantages with its utility in a variety of epigenetic target assays, the primary screening data provided in this deposition should be used with caution due to the prevalence of screening artifacts. An AlphaScreen counterscreen is highly recommended to be run against any putative actives to eliminate non specific artifacts. Alternatively, one can use other AlphaScreen assays in PubChem to filter out promiscuous hits. Quinn et al. A chemiluminescence-based method for identification of histone lysine methyltransferase inhibitors. Mol Biosyst 6(5): 782-8. 2010. PMID: 20567762 [2] Baell,Holloway. New substructure filters for removal of pan assay interference compounds (PAINS) from screening libraries and for their exclusion in bioassays. J Med Chem. 53(7):2719-40. 2010. PMID: 20131845 NIH Molecular Libraries Probe Production Network [MLPCN] NIH Chemical Genomics Center [NCGC] Structural Genomics Consortium (SGC) NIH Grant: 5U54 MH084681-02
To each well of a 1,536w plate, 2ul of HMT enzyme (final 20nM) were added, using a nanoliter dispenser. The G9a- and GLP-inhibitor BIX-01294 (CID: 25150857) are used as an intraplate control, with a 16-point titration in duplicate. A Kalypsys pin-tool transferred 23nl of library compound solution in DMSO to each well. Following a 15 min incubation of enzyme with compounds at room temperature, 1ul mixture of b-H3K9 peptide substrate (final 500nM) and SAM cofactor (final 20uM) were added. Reactions were allowed to proceed at room temperature for 2 hours. Methylated b-H3K9 peptide product was detected with 0.5 ug/mL rabbit polyclonal anti-monomethyl histone H3K9 antibody (Abcam Inc., Cambridge, MA) and 20 ug/mL each streptavidin-coated donor and anti-rabbit IgG acceptor AlphaScreen beads. Antibody and beads were added in a 1ul dispense, for a final volume of 4ul, and plates were incubated, protected from the light, for 10 min at room temperature. Microplates were then read on an EnVision multilabel plate reader using the 1,536 plate HTS AlphaScreen aperture (excitation time 80 ms, measurement time 240 ms).
On the % scale 0 is the no-effect control and ±100 the full control effect; potency means the concentration at half of the fitted maximal effect.

activity, negative = inhibition, inactive:
COc1ccc2[nH]c(=O)c(-c3noc(-c4ccc(F)cc4)n3)cc2c1 -36.9% [at 12.7 µM], CCOc1ccc(NC(=O)CCc2c(C)nn(-c3ccc(N4CCCC4)nn3)c2C)cc1 4.29%, COc1ccccc1N1CCN(C(CNC(=O)C(=O)NCc2ccc(C)cc2)c2cccnc2)CC1 (stereo not given) -1.43%, O=C(CSc1oc(-c2ccco2)nc1S(=O)(=O)c1ccccc1)c1ccc(Cl)cc1 -33.3%, COc1ccc(OC)c(NC(=O)CSc2nc3cccnc3n2C)c1 -2.8% [at 12.7 µM], CCc1nc(N2CCN(c3nc(C)cc(C)n3)CC2)c2oc3ccccc3c2n1 2.59% [at 2.33 µM], CCOC(=O)CSc1nc2ccc(C)cc2[nH]1 -14.7%, Fc1ccc(-n2ncc3c(Nc4ccc(Oc5ccccc5)cc4)ncnc32)cc1 -1.42%, Cc1ccc(C)c(NC(=O)COC(=O)Cn2c(C)csc2=O)c1 -17% [at 102 µM], O=C(Nc1ccccc1)Nc1ccccc1C(=O)NCc1ccco1 0.665% [at 12.7 µM], O=C(CCNS(=O)(=O)c1ccccc1)NCCSc1ccc(Br)cc1 9.11%, CCOC(=O)CNC(=O)/C(=C\c1ccc(F)cc1)NC(=O)c1ccccc1 24.9% [at 12.7 µM], c1ccc2cc(CCCc3cc4ccccc4cn3)ncc2c1 5.78% [at 0.501 µM], O=C(CSc1nnc(-c2cccnc2)n1CCc1ccccc1)NCc1ccccc1 16.6%, CC1(NC(=O)CCS(=O)(=O)c2ccc(Cl)cc2)CCS(=O)(=O)C1 (stereo not given) -5.47% [at 12.7 µM], CCCCCn1c(=O)[nH]c2cc(C(=O)Nc3ccc(F)cc3)ccc2c1=O 2.02%, COc1ccc(-n2nc(C(=O)NCCc3ccc(Cl)cc3)c3c4ccccc4n(C)c3c2=O)cc1Cl 3.47%, O=C(NCCNc1ccccc1[N+](=O)[O-])c1ccccc1F 2.67%, CCc1cc2c(cc3c(=O)n(CC(=O)N4CCN(c5cc(Cl)ccc5C)CC4)nc(CC)n32)s1 -1.08%, CC(=O)Nc1cc(C(=O)NCc2ccc(F)cc2)ccc1Sc1ccc(F)cc1 -1.44%, C/C(=N\NC(=O)c1nc(C)cc(C)n1)c1ccccc1 5.99%, CC(=O)Nc1cccc(C(=O)Nc2nc(C)cs2)c1 24.9% [at 102 µM], O=C(Nc1ccc(F)cc1F)N1CCCN(CCOc2ccccc2)CC1 -4.35% [at 102 µM], CCOC(=O)c1sc(NC(=O)C2CSC3(C)CCC(=O)N23)nc1C (stereo not given) 20.6% [at 12.7 µM], CCOC(=O)c1cccc(NC(=O)CCc2nnc3ccc(N4CCOCC4)nn23)c1 21.6% [at 102 µM], COc1cc(C=O)c(Br)cc1OCC(=O)NCc1ccccc1 -3.38% [at 102 µM], COc1ccc(Cl)cc1C(=O)OCC(=O)NCc1cccs1 5.04%, COc1ccccc1N1CCN(CC(=O)Nc2ccnn2C2CCCC2)CC1 10.3% [at 2.33 µM], CN(CC(=O)NCc1ccc2c(c1)OCO2)CC(=O)Nc1ccc(F)c(F)c1F 2.14% [at 12.7 µM], COc1cccc(CNC(=O)Cn2ncn3c(cc4ccccc43)c2=O)c1 -27.7%, CC(C)c1ccc(N(C(=O)c2ccco2)C(C(=O)NC2CCCC2)c2cccnc2)cc1 (stereo not given) 20.6% [at 102 µM], CCOc1ccc(/C=C/C(=O)N(CC)CC(=O)NCc2cccs2)cc1OC 7.69% [at 2.33 µM], CCN(C(=O)CSc1ncnc2sccc12)c1c(N)n(Cc2ccccc2)c(=O)[nH]c1=O -8.47%, Cc1csc(=O)n1CC(=O)OCC(=O)N(CC(C)C)c1c(N)n(Cc2ccccc2)c(=O)[nH]c1=O 6.53% [at 102 µM], CCc1cccc(NC(=O)CSc2nccn2C)c1 -3.93%, CCC(=O)N(Cc1cc2ccccc2[nH]c1=O)c1ccc(OC)cc1 3.58% [at 102 µM], Cc1csc(SCC(=O)N(c2ccccc2)C(C)C)n1 -6.13% [at 102 µM], O=C(C1CCC(Cn2c(=O)c3sccc3n(Cc3ccccc3F)c2=O)CC1)N1CCCCC1 (stereo not given) -12.4%, CNC(=O)c1ccc(-c2nc(CN3CCc4ccccc43)c(C)o2)cc1 -0.994% [at 12.7 µM], CC(C)CN(C(=O)Cn1c(=O)cnc2ccccc21)C1CCS(=O)(=O)C1 (stereo not given) 2.69% [at 102 µM], CCOC(=O)C1(C)NC(c2ccco2)C2C(=O)N(c3ccccc3)C(=O)C21 (stereo not given) -5.49% [at 102 µM], CCOc1ccc(CCNC(=O)CN(c2ccc(C)cc2)S(=O)(=O)N(C)C)cc1OCC 5.66%, Cc1cc(C)n(S(=O)(=O)c2cccc([N+](=O)[O-])c2)n1 -7.95% [at 102 µM], Cc1ccc(CSc2nc3cccnc3n2Cc2ccc(C(=O)NC3CC3)cc2)cc1 10.3%, Cc1cc(NC(=O)CSc2nccn2-c2ccc([N+](=O)[O-])cc2)no1 -0.25% [at 102 µM], Cn1c2cc(B(O)O)sc2c2cnn(Cc3ccccc3F)c(=O)c21 0.244% [at 12.7 µM], O=C(NCCN1CCOCC1)c1cccc(S(=O)(=O)Nc2ccc(F)cc2)c1 8.8% [at 12.7 µM], Cc1ccc(C)c(OCCC(=O)OCC(=O)c2ccc3c(c2)NC(=O)CO3)c1 6.89% [at 12.7 µM], Cc1ccc(CCNC(=O)c2ccc(CS(=O)(=O)Cc3cccc(C)c3)o2)cc1 9.17%, Cc1ccc(S(=O)(=O)c2nc(-c3ccco3)oc2SCC(=O)Nc2ccc(F)cc2)cc1 0.772%, Cc1ccc(S(=O)(=O)N2CCc3cc(C(=O)Nc4ccc(Cl)cc4C)ccc32)cc1 3.64%, c1ccc(CC2CCN(c3nc4ccccc4n4cnnc34)CC2)cc1 26.6% [at 12.7 µM], CC(C)(C)OC(=O)N1CCC(c2c(C(=O)NCc3ccccn3)cnn2-c2ccc(F)cc2)CC1 51.9%, CC(C(=O)N1CCN(c2ccccc2F)CC1)c1ccc([N+](=O)[O-])cc1 (stereo not given) 13.1% [at 0.501 µM], O=C(N1CCOCC1)N1CCOCC1 9.64%, COc1ccc(-c2ccc(=O)n(CC(=O)Nc3ccc(Br)cc3F)n2)cc1 0.314%, COc1ccccc1OCCNC(=O)C(CCSC)NC(=O)COc1ccccc1 (stereo not given) 9.08% [at 12.7 µM], COc1ccccc1CNS(=O)(=O)CC12CCC(CC1=O)C2(C)C (stereo not given) -2.74% [at 102 µM], O=C(Nc1cccc2cccnc12)c1cccc2c(Br)cccc12 -2.34%, Nc1ccc(C(=O)NCc2ccccc2)cc1 -1.36% [at 102 µM], Cc1ccc(OCc2nc3ccccc3n2C)cc1 4.42% [at 0.501 µM], CCCN1CCN(C(=O)CCCNC(=O)c2ccc(Cl)cc2)CC1 -12.5% [at 102 µM], COc1cc(C(=O)NCC(=O)NCCSc2ccc(Br)cc2)cc(OC)c1OC 10% [at 0.501 µM], COc1ccccc1OCCOc1ccc(/C=N/n2cnnc2)cc1 -8.1% [at 12.7 µM], CCc1ccccc1NC(=O)c1ccc2nc(CCc3ccccc3)oc2c1 -8.22%, COc1ccc(S(=O)(=O)N2CCC(C(=O)NCCC(=O)NCc3cccc(OC)c3)CC2)cc1 7.88% [at 102 µM], COc1ccc(S(=O)(=O)N2CCCCC2)cc1NC(=O)COc1ccccc1 -9.48% [at 2.33 µM], COc1ccccc1NC(=O)c1oc2ccccc2c1NC(=O)COc1ccccc1OC -17.6%, CC(C(=O)N1CCc2ccccc21)N(C)CC(=O)Nc1ccc(F)cc1 (stereo not given) 13.8% [at 12.7 µM], COc1ccc(S(=O)(=O)N2CCOCC2)cc1NC(=O)CC1CC2CCC1C2 (stereo not given) 1.4% [at 2.33 µM], CCCCN(C)c1nnc(NC(=O)Nc2ccc(Br)c(C)c2)s1 -8.76%, O=C(OCC(=O)N1CCOCC1)c1ccc2ccccc2c1 0.153%, Cc1cc(C(=O)COc2ccccc2Cl)c(C)n1C1CC1 15.7% [at 0.501 µM], CCC1CCC2(CC1)NC(=O)N(CC(=O)Nc1ccc(OC)cc1)C2=O (stereo not given) 7.81% [at 0.501 µM], O=C(Nc1cccc(Cl)c1N1CCOCC1)c1cccnc1 49.1% [at 102 µM], CC(Oc1ccc(Br)cc1)C(=O)NC1CCCCCC1 (stereo not given) 35.3% [at 12.7 µM], O=C(CN1C(=O)NC2(CCCCC2)C1=O)N1CCN(C(=O)c2cccs2)CC1 -17% [at 2.33 µM], O=C(Cc1cccs1)NCc1cccc(C(F)(F)F)c1 13.6% [at 102 µM]

Potency, active:
CCCC1OC23CCCCC2C(C#N)(C#N)C1(C#N)C(=N)O3 (stereo not given) 17.8 µM, CCO/C=C1\C(=O)N(c2ccc(OCC)cc2)C(=O)c2ccccc21 31.6 µM, O=C(O)C(c1ccccc1)N1C(=O)/C(=C\c2ccc(-c3cccc(Cl)c3)o2)SC1=S (stereo not given) 39.8 µM, CC1CCc2c(sc3nc4n(c(=O)c23)CCS4)C1 (stereo not given) 50.1 µM, COc1ccc(Cc2nnc(NC(=O)Cc3cccs3)s2)cc1 39.8 µM, O=C(Oc1ccc(C(=S)N2CCOCC2)cc1)c1ccc(F)cc1 35.5 µM, CC(C)OCC(O)CN1CCN(C(c2ccccc2)c2ccccc2)CC1 (stereo not given) 50.1 µM, Clc1c(OCCCn2ccnc2)ccc2ccccc12 79.4 µM, CC1CCc2[nH]c3ccc(C(=O)N(C)CC(=O)Nc4cccc(F)c4)cc3c2C1 (stereo not given) 44.7 µM, CCN(CC)CCNS(=O)(=O)c1ccc(/C=C/C(=O)O)cc1 39.8 µM, N#Cc1c(-c2cccs2)nc(SCC(=O)c2ccc(Br)cc2)[nH]c1=O 39.8 µM, COc1ccc(NC(=O)CN(C)C(=O)Cc2coc3cc(C)c(C)cc23)cc1 50.1 µM, CS(=O)(=O)c1ccc2nc(NC(=O)CN3CCCCCC3)sc2c1 17.8 µM, CCN(CC)S(=O)(=O)c1cc([N+](=O)[O-])ccc1NNC(=O)Nc1ccccc1 15.8 µM, C=CCOc1ccc(/C=C2/C(=O)ON=C2C)cc1OCC 44.7 µM, Clc1ccc(C2=CSC3=Nc4cccc5cccc(c45)N23)cc1 3.55 µM, O=C(NCc1cccs1)c1ccc2c(c1)ncn2C1CCCC1 50.1 µM, CNC(=O)COc1ccc(S(=O)(=O)Nc2ccccc2)cc1 50.1 µM, Cc1cccc(NC(=O)c2cccc(C(=O)Nc3cccc(C)c3C)n2)c1C 50.1 µM, CNC(=S)NNC(=O)c1sccc1OCc1ccccc1 50.1 µM, O=C(NNC(=S)Nc1ccccc1)c1cccc(S(=O)(=O)N2CCOCC2)c1 31.6 µM, NS(=O)(=O)c1ccc(NC(=S)NNC(=O)c2cccs2)cc1 8.91 µM
